Several values for one entry are separate records, joined by “and”; a condition that tells them apart may be missing. Identical values can stand only once. The source holds several records for some structures; these can differ, active in one and inactive in another. Activity calls are given as the source filed them. Unless noted, the call rests on the fitted dose curve; in most records, active means well fitted curve in the direction sought with a large enough effect in the repeat runs; inconclusive means weak or mixed curves; inactive means no such curve, though single readings can be large; an effect the other way counts as inactive or inconclusive.

These results are taken from PubChem BioAssay (Tox21).

The nature of assay [1]: qHTS assay to identify small molecule antagonists of the glucocorticoid receptor (GR) signaling pathway - cell viability counter screen (AID 720693). Further: nearly all actives have a fitted effect of over 55% in size. Further: potency means the concentration at half of the fitted maximal effect.
Assay [2] in a line: qHTS assay for identifying genotoxic compounds that show differential cytotoxicity against isogenic chicken DT40 cell lines with known DNA damage response pathways - wild type cell line (AID 743012). Further: nearly all actives have a fitted effect of over 60% in size. Further: potency means the concentration at half of the fitted maximal effect. The essentials: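 CellTiter-Glo luminescence readout of viability in wild type DT40 cells after 40 h compound exposure at 37 C/5% CO2; 300 cells/well; reagent incubated 30 min at room temperature before reading.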

The nature of assay [3]: qHTS assay for identifying genotoxic compounds that show differential cytotoxicity against isogenic chicken DT40 cell lines with known DNA damage response pathways - Rev3 mutant cell line (AID 743014). Further: nearly all actives have a fitted effect of over 55% in size. Further: potency means the concentration at half of the fitted maximal effect.
A short description of assay [4]: qHTS assay for identifying genotoxic compounds that show differential cytotoxicity against isogenic chicken DT40 cell lines with known DNA damage response pathways - Rad54/Ku70 mutant cell line (AID 743015). Further: nearly all actives have a fitted effect of over 60% in size. Further: potency means the concentration at half of the fitted maximal effect.
Assay [5] can be described thus: qHTS assay to identify small molecule antagonists of the androgen receptor (AR) signaling pathway - cell viability counter screen (AID 743033; further: nearly all actives have a fitted effect of over 45% in size; further: potency means the concentration at half of the fitted maximal effect).
Assay [6] is described as follows: qHTS assay to identify small molecule antagonists of the androgen receptor (AR) signaling pathway using the MDA cell line - cell viability counter screen (AID 743041; further: nearly all actives have a fitted effect of over 45% in size). The essentials: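 Cytotoxicity counter screen: MDA-kb2 AR-luc cells, compound + R1881, 16 h, 37C, 0% CO2; CellTiter-Fluor added at 15.5 h, fluorescence read after 30 min.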
Assay [7] is described as follows: qHTS assay to identify small molecule antagonists of the thyroid receptor (TR) signaling pathway - cell viability counter screen (AID 743064). Further: nearly all actives have a fitted effect of over 50% in size. Further: potency means the concentration at half of the fitted maximal effect. The essentials:
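Plate GH3.TRE-Luc cells; incubate 4 h at 37 °C; add compound, then T3 to 1 nM final; incubate 23.5 h; add CellTiter-Fluor; incubate 30 min at 37 °C, 5% CO2; read fluorescence.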

Assay [8] is described as follows: qHTS assay to identify small molecule antagonists of the thyroid receptor (TR) signaling pathway (AID 743065). Further: nearly all actives have a fitted effect of over 55% in size. Further: potency means the concentration at half of the fitted maximal effect. The essentials:
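GH3.TRE-Luc rat pituitary cells (two TREs driving luciferase) were dosed with compound, then stimulated with 1 nM T3 (final) for 23.5 h at 37 C. ONE-Glo luminescence was the read-out, with CellTiter-Fluor fluorescence as the cytotoxicity counter-screen.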

The test system of assay [9] is thyroid hormone receptor (rat, GH3 cells). As to the kind of experiment: qHTS assay to identify small molecule agonists of the thyroid receptor (TR) signaling pathway (AID 743066; calls by dose curve).
The nature of assay [10]: qHTS assay to identify small molecule antagonists of the estrogen receptor alpha (ER-alpha) signaling pathway - cell viability counter screen (AID 743074; calls by dose curve;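 further: HEK293 cells carrying ER-alpha-UAS-bla reporter stimulated with 17beta-estradiol; nearly all actives have a fitted effect of over 45% in size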; further: potency means the concentration at half of the fitted maximal effect).
The target in assay [11] is Estrogen receptor (Homo sapiens) (UniProt P03372). As to the kind of experiment: qHTS assay to identify small molecule agonists of the estrogen receptor alpha (ER-alpha) signaling pathway (AID 743075; calls by dose curve;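 further: HEK293 GripTite cells with ER-alpha and UAS-driven beta-lactamase reporter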; further: potency means the concentration at half of the fitted maximal effect).
Assay [12] has the same target. As to the kind of experiment: qHTS assay to identify small molecule agonists of the estrogen receptor alpha (ER-alpha) signaling pathway using the BG1 cell line (AID 743079). Further: nearly all actives have a fitted effect of over 20% in size. Further: potency means the concentration at half of the fitted maximal effect.
Assay [13] can be described thus: qHTS assay to identify small molecule antagonists of the estrogen receptor alpha (ER-alpha) signaling pathway using the BG1 cell line (AID 743080; calls by dose curve;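 further: BG1 cells stimulated with 17beta-estradiol alongside compound; nearly all actives have a fitted effect of over 25% in size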; further: potency means the concentration at half of the fitted maximal effect). The method in brief:
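Seeding, 24 h rest, compound transfer from DMSO, 17beta-estradiol addition, 21.5 h incubation, CellTiter-Fluor (30 min, 37 C), then ONE-Glo (30 min, room temperature): this sequence was run on BG1-Luc-4E2 reporter cells.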

Assay [14] can be described thus: qHTS assay to identify small molecule antagonists of the estrogen receptor alpha (ER-alpha) signaling pathway using the BG1 cell line - cell viability counter screen (AID 743081).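 Further: compound given together with 17beta-estradiol as the ER stimulus; nearly all actives have a fitted effect of over 45% in size.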
Assay [15] concerns the target Aromatase (Homo sapiens) (UniProt P11511). The assay is described as follows: qHTS assay to identify aromatase inhibitors (AID 743083). Further: nearly all actives have a fitted effect of over 55% in size. Further: potency means the concentration at half of the fitted maximal effect.
Assay [16] deals with Androgen receptor (Homo sapiens) (UniProt P10275). As to the kind of experiment: qHTS assay to identify small molecule antagonists of the androgen receptor (AR) signaling pathway (AID 743035; active means well fitted inhibition curve with a large enough effect in the signal ratio in the repeat runs, not every such curve was filed as active; inconclusive means weak or mixed curves, or effect the other way; inactive means no such curve, though single readings can be large or run the other way; the % refers to the signal ratio; further: potency means the concentration at half of the fitted maximal effect). The method in brief:
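AR-bla HEK293 reporter cells; 4 h settle at 37C/5% CO2; compound + R1881 agonist, 16 h at 37C; LiveBLAzer B/G FRET substrate 2 h RT; fluorescence intensity read. qHTS format.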

Assay [17] has the same target. As to the kind of experiment: qHTS assay to identify small molecule agonists of the androgen receptor (AR) signaling pathway (AID 743036; active means well fitted activation curve with a large enough effect in the signal ratio in the repeat runs, with a control signal flat, not every such curve was filed as active; inconclusive means weak or mixed curves, or effect the other way; inactive means no such curve, though single readings can be large or run the other way; the % refers to the signal ratio; further: potency means the concentration at half of the fitted maximal effect). The essentials:
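Reporter line: GeneBLAzer AR-UAS-bla-GripTite (HEK293). Steps: plate cells, 4 h rest, add compounds, 16 h at 37C, add LiveBLAzer B/G substrate, 2 h at RT, read fluorescence.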

Assay [18] has the same target. The assay is described as follows: qHTS assay to identify small molecule agonists of the androgen receptor (AR) signaling pathway using the MDA cell line (AID 743040; further: nearly all actives have a fitted effect of over 20% in size; further: potency means the concentration at half of the fitted maximal effect). Conditions: MDA-kb2 AR-luc cells, MMTV luciferase, 16 h; activity change: at 70.3 µM (top of the series), stronger effect = higher value. The method in brief:
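Luciferase read-out, ONE-Glo, 30 min RT. Cells: MDA-kb2 AR-luc, MMTV promoter with AR and GR response elements. Compound exposure 16 h, 37C, 0% CO2, after 5 h pre-incubation. qHTS agonist mode.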

For assay [19] the target is unchanged. The assay is described as follows: qHTS assay to identify small molecule antagonists of the androgen receptor (AR) signaling pathway using the MDA cell line (AID 743042; further: nearly all actives have a fitted effect of over 55% in size; further: potency means the concentration at half of the fitted maximal effect). The method in brief:
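MDA-kb2 breast carcinoma cells carrying MMTV-luciferase (AR/GR responsive) were co-treated with compounds and the agonist R1881 for 16 h at 37C. Inhibition read as ONE-Glo luminescence; CellTiter-Fluor fluorescence measured in parallel for cytotoxicity.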

Assay [20] has as its target Estrogen receptor (Homo sapiens) (UniProt P03372). The assay is described as follows: qHTS assay to identify small molecule antagonists of the estrogen receptor alpha (ER-alpha) signaling pathway (AID 743069; active means well fitted curve in the direction sought with a large enough effect in the signal ratio in the repeat runs, not every such curve was filed as active; inconclusive means weak or mixed curves, or effect the other way; inactive means no such curve, though single readings can be large or run the other way; the % refers to the signal ratio; further: potency means the concentration at half of the fitted maximal effect). The method in brief: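 Beta-lactamase FRET fluorescence is read after 2 hr at room temperature with LiveBLAzer B/G substrate. Before that, ER-alpha-bla HEK293 cells sit 4 hr after plating, then receive compound plus 17beta-estradiol and incubate 18 hr at 37C.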

Androgen receptor (Homo sapiens), sequence (P10275 whole entry, looked up): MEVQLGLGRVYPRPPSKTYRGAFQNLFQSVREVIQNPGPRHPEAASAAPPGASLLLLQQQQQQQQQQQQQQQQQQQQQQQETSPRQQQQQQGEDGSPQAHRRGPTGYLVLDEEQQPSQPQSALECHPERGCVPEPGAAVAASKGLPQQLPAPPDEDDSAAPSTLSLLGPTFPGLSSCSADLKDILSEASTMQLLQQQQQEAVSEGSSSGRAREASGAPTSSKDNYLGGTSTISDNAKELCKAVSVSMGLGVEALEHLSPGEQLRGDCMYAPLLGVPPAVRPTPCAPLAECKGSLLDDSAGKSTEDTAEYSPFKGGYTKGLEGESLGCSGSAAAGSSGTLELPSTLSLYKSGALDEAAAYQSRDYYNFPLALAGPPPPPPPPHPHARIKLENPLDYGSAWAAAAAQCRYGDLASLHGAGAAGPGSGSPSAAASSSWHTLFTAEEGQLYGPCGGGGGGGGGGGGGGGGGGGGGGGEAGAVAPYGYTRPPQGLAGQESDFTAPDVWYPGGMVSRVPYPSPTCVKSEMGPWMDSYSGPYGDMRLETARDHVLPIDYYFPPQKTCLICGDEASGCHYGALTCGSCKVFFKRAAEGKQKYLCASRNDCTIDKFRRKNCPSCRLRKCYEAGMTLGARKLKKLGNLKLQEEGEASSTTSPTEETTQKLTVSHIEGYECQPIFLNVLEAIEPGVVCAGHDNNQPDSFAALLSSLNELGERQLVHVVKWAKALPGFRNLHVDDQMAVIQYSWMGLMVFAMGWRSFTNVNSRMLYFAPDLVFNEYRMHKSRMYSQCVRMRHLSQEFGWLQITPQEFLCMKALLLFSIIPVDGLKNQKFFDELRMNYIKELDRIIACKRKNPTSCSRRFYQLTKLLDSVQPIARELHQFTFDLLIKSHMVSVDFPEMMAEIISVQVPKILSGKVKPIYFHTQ
Aromatase (Homo sapiens), sequence (P11511 whole entry, looked up): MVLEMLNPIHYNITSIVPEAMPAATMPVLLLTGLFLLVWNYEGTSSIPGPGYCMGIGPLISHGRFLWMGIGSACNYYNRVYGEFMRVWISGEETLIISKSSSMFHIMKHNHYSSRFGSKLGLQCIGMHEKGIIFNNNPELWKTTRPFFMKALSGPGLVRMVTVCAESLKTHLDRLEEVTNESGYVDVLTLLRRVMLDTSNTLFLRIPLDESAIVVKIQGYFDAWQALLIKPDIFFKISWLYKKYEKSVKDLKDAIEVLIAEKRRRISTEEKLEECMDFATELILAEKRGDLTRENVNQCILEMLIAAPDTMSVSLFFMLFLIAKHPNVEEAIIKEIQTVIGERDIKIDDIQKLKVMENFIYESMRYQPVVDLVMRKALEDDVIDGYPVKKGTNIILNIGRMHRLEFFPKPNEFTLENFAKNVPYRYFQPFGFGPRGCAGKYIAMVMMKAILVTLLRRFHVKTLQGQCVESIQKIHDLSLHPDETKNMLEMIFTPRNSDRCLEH
Estrogen receptor (Homo sapiens), sequence (P03372 whole entry, looked up): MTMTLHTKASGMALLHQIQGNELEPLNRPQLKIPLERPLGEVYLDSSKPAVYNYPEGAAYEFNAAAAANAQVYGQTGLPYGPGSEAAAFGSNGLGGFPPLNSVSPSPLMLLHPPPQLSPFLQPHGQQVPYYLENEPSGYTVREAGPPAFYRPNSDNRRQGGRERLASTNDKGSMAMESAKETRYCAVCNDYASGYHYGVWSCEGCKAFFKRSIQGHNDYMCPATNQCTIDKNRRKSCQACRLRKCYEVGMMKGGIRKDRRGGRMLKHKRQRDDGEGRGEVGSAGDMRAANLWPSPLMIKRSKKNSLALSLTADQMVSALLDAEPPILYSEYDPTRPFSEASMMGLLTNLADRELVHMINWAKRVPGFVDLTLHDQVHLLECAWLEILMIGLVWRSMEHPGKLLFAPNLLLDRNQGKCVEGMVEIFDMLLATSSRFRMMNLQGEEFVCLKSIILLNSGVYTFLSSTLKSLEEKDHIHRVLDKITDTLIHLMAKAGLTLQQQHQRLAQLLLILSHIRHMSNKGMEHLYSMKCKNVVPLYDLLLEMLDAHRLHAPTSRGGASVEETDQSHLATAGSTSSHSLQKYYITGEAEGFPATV

Turning to `CCCCN(CCCC)N=O`, the Potency result in assay [1], in assay [2], in [3], in assay [4], in [5] and in [6] was “inactive” each time. For the same compound, the Potency result in [7], in assay [8], in assay [9], in assay [10], in assay [11] and in assay [12] was “inactive” each time. The Potency result in assay [13], in assay [14] and in [15] was “inactive” throughout.

For `Cc1cc(C)cc(C)c1`, the Potency entry in [1], in [2], in [3], in [4], in assay [5] and in assay [6] was “inactive” throughout. The Potency entry in [7], in assay [8], in assay [9], in assay [10] and in assay [14] was “inactive” each time.

`Nc1cccnc1`: the Potency entry in assay [1], in [2], in [3], in assay [4], in assay [5] and in assay [6] was “inactive” each time. Moreover, the Potency result in assay [7], in [8], in assay [9], in assay [10], in assay [11] and in assay [12] was “inactive” each time. In addition, the Potency result in assay [13], in [14] and in assay [15] was “inactive” each time.

For the compound `O=C(Nc1ccc(Br)cc1)c1cc(Br)cc(Br)c1O`, the Potency in assay [1] is 3.45 µM (active) and 2.19 µM (active); in assay [2] it was 21.7 µM (active); in assay [3], “inactive and 19.3 µM (active)”; in assay [4], “inactive and 19.3 µM (active)”; in assay [5] it was “inactive and 24.5 µM (active) and 9.77 µM (active)”; in assay [7] it was 16.8 µM (active) and 5.43 µM (active) and 4.33 µM (active). Besides, the Potency in [8] is 8.41 µM (active) and 2.16 µM (active) and 1.93 µM (active); in assay [10] it was 6.01 µM (active) and 4.35 µM (active) and 2.19 µM (active); in [13], 15.4 µM (active); in [15] it was “inactive and 13.7 µM (active)”. Besides, the Potency entry in assay [6], in [9], in assay [11] and in assay [14] was “inactive” throughout.

With `CC(C)Oc1cc(-n2nc(C(C)(C)C)oc2=O)c(Cl)cc1Cl`, the Potency result in assay [1], in assay [17], in assay [18], in [6], in assay [9] and in assay [10] was “inactive” throughout. In addition, the Potency result in assay [11] and in assay [14] was “inactive” in each case. Besides, the Potency was 5.45 µM (active) in assay [2]; 6.11 µM (active) in assay [3]; 60.3 µM (active) and 4.86 µM (active) in [4]; 11 µM (active) in [5]; 43 µM (active) and 12.3 µM (active) in assay [16]; 38.6 µM (active) in assay [19]. The Potency in assay [7] is 53.7 µM (active); in [8], 67.6 µM (active); in assay [13] it was 47.9 µM (active); in [15], 60.3 µM (active) and 17.2 µM (active).

For `CCC(C)c1ccc(O)cc1` (stereo unspecified), the Potency entry in assay [1], in assay [2], in assay [5], in [7], in [8] and in [9] was “inactive” throughout. For the same compound, the Potency entry in [10] and in [14] was “inactive” throughout. Further, the Potency entry was “inactive and 61.1 µM (active)” in assay [3]; “inactive and 43.3 µM (active)” in assay [4].

With `CCC(C)(c1ccc(O)cc1)c1ccc(O)cc1`, the Potency entry in assay [1], in assay [5], in assay [9], in [10], in [13] and in [14] was “inactive” throughout. The Potency in assay [2] was 27.3 µM (active); in [3], 61.1 µM (active) and 34.4 µM (active); in assay [4], 30.6 µM (active); in assay [8], 61.1 µM (active); in [11] it was 195 nM [inconclusive] (active) and 1.95 µM [inconclusive] (active); in assay [12], 243 nM (active) and 273 nM (active). In addition, in [15], the Potency is 61.1 µM (active) and inactive.

With `OCC(O)CO`, the Potency result in assay [1], in [2], in assay [3], in [4], in assay [5] and in [7] was “inactive” each time. Besides, the Potency entry in [8], in assay [9], in assay [10], in assay [11], in [12] and in [13] was “inactive” in each case. For the same compound, the Potency entry in assay [14] and in [15] was “inactive” in each case.

Turning to `C=CCN(CC=C)C(=O)C(Cl)Cl`, the Potency entry in assay [1], in [2], in assay [3], in [4], in [5] and in assay [6] was “inactive” throughout. In addition, the Potency entry in assay [7], in [8], in [9], in [10], in assay [14] and in assay [15] was “inactive” each time.

In the case of `COP(=S)(OC)Oc1cc(Cl)c(Cl)cc1Cl`, the Potency result in assay [1], in assay [2], in assay [3], in assay [4], in assay [16] and in [18] was “inactive” throughout. The Potency result in assay [6], in assay [19], in assay [7], in assay [8], in assay [9] and in assay [10] was “inactive” in each case. Also, the Potency entry in [11], in [12], in [13], in assay [14] and in [15] was “inactive” throughout.

Regarding `C1=Cc2cccc3cccc1c23`, the Potency entry in assay [1], in assay [2], in assay [4], in assay [5], in assay [6] and in [7] was “inactive” throughout. Besides, the Potency result in assay [8], in [9], in [10], in [14] and in assay [15] was “inactive” throughout. The Potency in assay [3] was 60.1 µM (active).

Regarding `CCC(=O)O[C@H]1CC[C@H]2[C@@H]3CCC4=CC(=O)CC[C@]4(C)[C@H]3CC[C@]12C`, the Potency result in assay [1], in assay [19], in assay [9], in assay [10], in assay [13] and in assay [14] was “inactive” each time. The Potency entry in assay [15] is “inactive”. The Potency in assay [2] is 10.1 µM (active) and 19.3 µM (active); in [3] it was 11.4 µM (active) and 17.2 µM (active); in assay [4], 12.7 µM (active) and 21.7 µM (active); in assay [5], “inactive and 49 µM (active)”; in assay [17] it was 0.0039 µM (active); in [18], 1.3 nM (active) and 1.7 nM (active). Besides, the Potency result in [7] is “inactive and 43.3 µM (active)”; in assay [11], 3.23 µM [inconclusive] (active) and 3.47 µM [inconclusive] (active); in assay [12], 22.7 nM (active) and 34.4 nM (active).

In the case of `CC(C)NC(C)C`, the Potency result in assay [1], in assay [2], in assay [3], in assay [4], in [5] and in assay [7] was “inactive” each time. Further, the Potency result in assay [8], in [9], in assay [10], in assay [11], in [12] and in assay [13] was “inactive” in each case. Moreover, the Potency entry in assay [14] and in assay [15] was “inactive” each time.

With `CCOCN(C(=O)CCl)c1c(C)cccc1CC`, the Potency result in [1], in [5], in assay [7], in [9], in [10] and in [11] was “inactive” throughout. Moreover, the Potency entry in assay [12], in [13] and in assay [14] was “inactive” each time. Moreover, the Potency in assay [2] is 51.4 µM (active) and 17.2 µM (active); in assay [3] it was 7.27 µM (active) and 6.11 µM (active); in assay [4], 20.5 µM (active) and 7.7 µM (active); in [8], 64.8 µM (active) and 61.1 µM (active); in assay [20], 24.5 µM [inconclusive] (active); in assay [15] it was 28.9 µM (active) and 54.5 µM (active).
